Results on 99 compounds are retold here after PubChem BioAssay AID684 (PCMD, 2007).

The inhibition is the change of the read-out against control, counted positive when it falls.

Out of some 62,000 compounds screened, about 95 (0.2%) were called active. Rule as the data show it: active = inhibition above about 20% (passing the limit was not always enough); inactive = the rest. Only a selection was taken, and actives are over-represented in it overall.

The target of this test is Coagulation factor XII (Homo sapiens) (UniProt P00748). The test can be described thus: human factor XIIa inhibitors, primary screen, biochemical, pooled compound mixtures, fluorogenic substrate (AID 684).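 Also: 0% = enzyme without compound and 100% = no enzyme blank.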 As to conditions: purified FXIIa, at 5 µM, hits give high values.
Sequence of Coagulation factor XII (Homo sapiens) (P00748 20-372 limits assumed): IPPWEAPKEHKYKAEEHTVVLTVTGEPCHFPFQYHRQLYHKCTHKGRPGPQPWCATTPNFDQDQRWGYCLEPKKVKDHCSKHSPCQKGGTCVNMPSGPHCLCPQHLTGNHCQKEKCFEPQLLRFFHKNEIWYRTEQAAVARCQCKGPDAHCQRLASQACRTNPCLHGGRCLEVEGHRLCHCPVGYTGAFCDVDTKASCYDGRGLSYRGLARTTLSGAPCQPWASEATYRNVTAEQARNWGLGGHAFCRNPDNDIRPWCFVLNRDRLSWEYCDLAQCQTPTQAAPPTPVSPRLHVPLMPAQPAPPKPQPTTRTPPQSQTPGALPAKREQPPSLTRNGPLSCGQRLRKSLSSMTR
Sequence of Coagulation factor XII (Homo sapiens) (P00748 373-615 limits assumed): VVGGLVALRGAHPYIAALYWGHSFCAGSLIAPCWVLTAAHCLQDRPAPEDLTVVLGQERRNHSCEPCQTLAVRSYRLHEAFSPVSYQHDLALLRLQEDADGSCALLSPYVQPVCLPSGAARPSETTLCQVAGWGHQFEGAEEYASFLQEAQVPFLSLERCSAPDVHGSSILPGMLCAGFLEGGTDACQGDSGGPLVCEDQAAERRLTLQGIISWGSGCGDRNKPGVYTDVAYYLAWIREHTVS
On to `CCOC(=O)c1cc2c(n(-c3ccc(C)cc3)c1=O)CCCC2=O`, for which the inhibition is 6.98% (inactive).

In the case of `CCO/C([O-])=N/c1c[n+](N2CCOCC2)no1`, the inhibition was 3.21% (inactive).

Regarding `CC(=O)Cc1nsc(NC(=O)c2csc3c2CCCC3)n1`, the inhibition is -19% (inactive).

Regarding `O=C1CC(N2CCN(C(c3ccccc3)c3ccccc3)CC2)C(=O)N1` (centres undefined), the inhibition is 1.87% (inactive).

For the compound `CCN1CCN(c2c(Cl)cccc2NC(=O)c2ccc(Br)o2)CC1`, the inhibition is 10.2% (inactive).

Take `CC1=C(C(N)=O)C(c2ccc3c(c2)OCO3)n2nc(-c3cccc(C)c3)nc2N1` (centres undefined): the inhibition was 6.61% (inactive).

Take `O=C(Nc1cccc2cccnc12)c1cccc(N2C(=O)CCC2=O)c1`: the inhibition was 8.88% (inactive).

With `CCN(CC)P(=O)(C(NC(=O)OC)C(F)(F)C(F)(F)C(F)(F)C(F)F)N(CC)CC` (centres undefined), the inhibition was 0.97% (inactive).

Regarding `C=CCn1c(CSc2nc3ccccc3s2)nnc1SCC(=O)NCc1ccco1`, the inhibition is -0.43% (inactive).

For the compound `O=c1[nH][nH]c(=O)c2cc(N3CCCC3)ccc12`, the inhibition was 10.2% (inactive).

Turning to `CCCNC(=O)C1CC(=O)N(c2ccc(OCC(=O)Nc3cccc(C)c3C)cc2)C1` (centres undefined), the inhibition was 4.39% (inactive).

Regarding `CCOC(=O)N1CCN(CC(=O)c2c(C)[nH]c3ccccc23)CC1`, the inhibition was 8.99% (inactive).

Take `COc1ccc(OC)c2[nH]c(=O)c(CCNC(=O)C(C)(C)C)cc12`: the inhibition is -10.9% (inactive).

In the case of `O=S(=O)(c1ccccc1)N(CC(O)CN1CCCCC1)c1ccccc1` (centres undefined), the inhibition was 10.6% (inactive).

As to `CC(C)c1ccc(N2CC(C(=O)Nc3nccs3)CC2=O)cc1` (centres undefined), the inhibition was 3.69% (inactive).

Consider `CCN1C(=O)/C(=C\N2CCN(c3cccc(Cl)c3)CC2)SC1=S`, for which the inhibition is 20.4% (active).

Regarding `CCCn1c(C(O)c2ccc(OCC)cc2)nc2ccccc21` (centres undefined), the inhibition was 4.63% (inactive).

As to `CCC(C)Sc1nc2c(c(=O)[nH]c(=O)n2C)n1CC(O)COc1cccc2ccccc12` (centres undefined), the inhibition was -0.685% (inactive).

On to `O=C(CN1CCOCC1)Nc1cc(Cl)ccc1Cl`, for which the inhibition is 17.8% (inactive).

For `CCn1cc(C(=O)NCC2COc3ccccc3O2)c2cc(OC)c(OC)cc2c1=O` (centres undefined), the inhibition is 3.64% (inactive).

On to `O=C(CCCn1c(=O)[nH]c2cc(Cl)ccc2c1=O)NCCN1CCN(c2ccccc2)CC1`, for which the inhibition was 6.45% (inactive).

Regarding `CCOc1ccc(CCNC(=O)C(CC)n2nc(C)n3c(cc4sccc43)c2=O)cc1OCC` (centres undefined), the inhibition was 8.5% (inactive).

Regarding `CCc1nnc(NS(=O)(=O)c2ccc(NS(=O)(=O)c3ccccc3)cc2)s1`, the inhibition is -2.69% (inactive).

As to `COCCNC(=O)COc1ccc(C)c(C)c1`, the inhibition was 1.93% (inactive).

Turning to `CCCC1CC(C)(C(=O)Cn2[nH]c(=O)ccc2=O)OC1=O` (centres undefined), the inhibition is -1.01% (inactive).

Regarding `COc1ccc(S(=O)(=O)N2CCN(c3ncnc4c(-c5ccccc5)nsc34)CC2)cc1`, the inhibition was 4.31% (inactive).

As to `COc1ccc2c(c1)C(C)=CC(C)(C)N2C(=O)CNCc1ccc2c(c1)OCO2`, the inhibition was 17% (inactive).

For the compound `CCOc1ccc2[nH]c(=O)c(CN(CCCO)C(C)=O)cc2c1`, the inhibition was -3.55% (inactive).

With `CCOc1ccc(CCNC(=O)C2CCN(c3ccc(N4CCOCC4)nn3)CC2)cc1OCC`, the inhibition is -15.4% (inactive).

Regarding `Cc1ccc(S(=O)(=O)Nc2ccc3ncccc3c2)cc1`, the inhibition is -13.2% (inactive).

For `CC(=O)Nc1ccn(Cc2c(F)cccc2Cl)n1`, the inhibition was 1.78% (inactive).

`O=C(CCS(=O)(=O)c1ccccc1)Nc1nc2c(s1)CCCC2`: the inhibition is 24.1% (inactive).

Take `Cc1nn(-c2ccccc2)c(CC(C)(C)C(=O)O)c1C(=O)O`: the inhibition was -11.5% (inactive).

With `Cc1cccc(NC(=O)CSc2nnc(NC(=O)CN3CCOCC3)s2)c1`, the inhibition was 0.94% (inactive).

For the compound `COc1ccc(N2C(=O)C3CCCN3C2c2cc(OC)c(OC)cc2OC)cc1` (centres undefined), the inhibition was -16.1% (inactive).

As for `c1c2c(cc3sc(N4CCCCC4)nc13)OCCO2`, the inhibition is -2.49% (inactive).

Take `N#CC(C(=O)c1ccc(S(=O)(=O)N2CCCCCC2)cc1)c1nc2ccccc2[nH]1` (centres undefined): the inhibition was -9.55% (inactive).

In the case of `CCOC(=O)N1CCN(S(=O)(=O)c2cc(Br)cc3c2N(C(=O)C2CC2)CC3)CC1`, the inhibition was 2.7% (inactive).

With `CCC(C(=O)Nc1ncccn1)(C(F)(F)F)C(F)(F)F`, the inhibition is 9.39% (inactive).

Regarding `O=C1C(=O)N(CCN2CCOCC2)C(c2ccccn2)/C1=C(/O)c1ccc(Cl)cc1` (centres undefined), the inhibition was 5.72% (inactive).

On to `COc1ccc2c3c(c(=O)oc2c1OCC(=O)C(C)(C)C)CCCC3`, for which the inhibition was 12.2% (inactive).

`COc1ccccc1C(=O)C(O)c1ccccc1OC` (centres undefined): the inhibition is 5.88% (inactive).

For `COC(=O)c1cc(C(=O)OC)cc(N2C(=O)CC(N3CCN(c4ccccc4)CC3)C2=O)c1` (centres undefined), the inhibition was 7.93% (inactive).

Consider `CCOC(=O)Cc1csc(NC(=O)C(C)(C)C)n1`, for which the inhibition is 3.6% (inactive).

On to `Cn1c(=O)c2[nH]c(NCC3CCCO3)nc2n(-c2ccccc2)c1=O` (centres undefined), for which the inhibition is -14.8% (inactive).

In the case of `O=C(CNC(=O)c1ccc(Cl)cc1Cl)NCC(=O)Nc1ccccc1N1CCOCC1`, the inhibition is 6.48% (inactive).

With `Cc1noc(C)c1C(=O)NC(C)c1ccc2c(c1)OCO2` (centres undefined), the inhibition is 4.17% (inactive).

For `COc1ccc(N2CC(C)Cn3c2nc2c3c(=O)n(Cc3ccccc3F)c(=O)n2C)c(OC)c1` (centres undefined), the inhibition is 10.8% (inactive).

`O=C(Nc1c(Cl)cccc1Cl)C1CCC1`: the inhibition was -1.33% (inactive).

Regarding `COc1cc(OC)c(C(=O)Nc2ccc(N(C)C)cc2)cc1OC`, the inhibition is 6.85% (inactive).

With `CCCCC(=O)N(c1ccc(OC)cc1)C1C=CS(=O)(=O)C1` (centres undefined), the inhibition is 4.62% (inactive).

Regarding `CCn1c(SCC(=O)c2ccc(Cl)s2)nnc1-c1cccs1`, the inhibition is 7.99% (inactive).

For the compound `CC(=O)NS(=O)(=O)c1ccccc1`, the inhibition was 7.57% (inactive).

For the compound `CCc1nc(C)cn1S(=O)(=O)c1cc(OC)c(C)cc1C`, the inhibition is 9.21% (inactive).

Regarding `CCC1CCCCN1CCNS(=O)(=O)c1ccc2c(c1)CCN2C(C)=O` (centres undefined), the inhibition is -15.6% (inactive).

Turning to `O=C(c1cc(-c2ccccc2O)on1)N1CCCC1`, the inhibition is -13.8% (inactive).

For `C=CCNC(=O)CSc1nc2sc(C)c(C)c2c(=O)[nH]1`, the inhibition was 7.21% (inactive).

Consider `N#Cc1c(N)sc2c1CCN(C(=O)OCc1ccccc1)C2`, for which the inhibition is -18% (inactive).

In the case of `Cc1nc2ccc(NC(=O)N3CCC(c4ccccc4)C3)cc2nc1C` (centres undefined), the inhibition was -16.9% (inactive).

Consider `Cc1ccc(C(c2sc3nc(C)nn3c2O)N2CCN(c3ccc(F)cc3)CC2)cc1` (centres undefined), for which the inhibition was 3.33% (inactive).

For the compound `CC(C)CCNc1nc(N2CCCC2)c2c(c1C#N)CCN(C)C2`, the inhibition is -51.8% (inactive).

In the case of `COc1ccc(N2CCN(CCNC(=O)c3nnc(Cc4c(F)cccc4Cl)o3)CC2)cc1`, the inhibition was 10.3% (inactive).

Consider `CN(C)CCOC(=O)C(c1ccccc1)C1(O)CCCC1` (centres undefined), for which the inhibition is 2.14% (inactive).

As for `CS(=O)(=O)N(CC(=O)N1CCN(c2cccc(Cl)c2)CC1)c1ccccc1`, the inhibition was 1.3% (inactive).

As for `COc1ccc(C2/C(=C(/O)c3ccccc3)C(=O)C(=O)N2c2ncccn2)cc1OC` (centres undefined), the inhibition was 2.12% (inactive).

As to `CC(=O)Oc1ccc(C)cc1N1C(=O)c2ccc(C(=O)O)cc2C1=O`, the inhibition was 9.34% (inactive).

Regarding `COCCNC(=O)CSc1nc2c(n1-c1ccccc1)CCCC2`, the inhibition is 1.41% (inactive).

For `OCCNCCCCOc1ccccc1F`, the inhibition was -11.6% (inactive).

With `CCC(Sc1nncn1C)C(=O)Nc1nnc(-c2ccc(Cl)cc2)s1` (centres undefined), the inhibition was 15.7% (inactive).

Turning to `CCCC(NS(=O)(=O)c1ccc(OC)cc1)C(=O)O` (centres undefined), the inhibition was 10.4% (inactive).

In the case of `COC(=O)c1cccc(NC(=O)CSc2nc(C)cc(=O)[nH]2)c1`, the inhibition was 9.59% (inactive).

With `CCCS(=O)(=O)N1CCCC(C(=O)NCCN2CCCCC2C)C1` (centres undefined), the inhibition was 1.05% (inactive).

As for `N#Cc1ccc(CSc2nnc(-c3ccccn3)n2-c2ccc(Cl)cc2)cc1`, the inhibition is -14.6% (inactive).

In the case of `Cc1cc(C)c(C#N)c(SCS(=O)c2ccc(C(C)(C)C)cc2)n1` (centres undefined), the inhibition is 4.64% (inactive).

In the case of `Cc1c(NC(=O)c2coc(=O)c(Br)c2)c(=O)n(-c2ccccc2)n1C`, the inhibition is -0.015% (inactive).

`CCCN1C(=O)C(NS(=O)(=O)c2ccc(N)cc2)(C(F)(F)F)C(C(=O)OC)=C1C` (centres undefined): the inhibition is 4.13% (inactive).

For the compound `COc1ccc(C(=O)c2oc3ccc(Br)cc3c2NC(C)=O)cc1`, the inhibition is 1.19% (inactive).

For `O=C(NCc1cccnc1)c1ccc(CS(=O)(=O)c2ccc(Br)cc2)o1`, the inhibition is -21.3% (inactive).

As for `COc1cccc(NC(=O)c2ccccc2SC)c1`, the inhibition was -1.39% (inactive).

As to `N#Cc1ccc(OCCN2C(=O)NC3(CCSC3)C2=O)cc1` (centres undefined), the inhibition was 18.5% (inactive).

Regarding `CCCC(C)n1[nH]c(=O)c2c(C)cc(C)nc21` (centres undefined), the inhibition is 3.26% (inactive).

Consider `CC/C(=N\O)C(C)(C)/[N+]([O-])=C/c1ccc(Br)cc1`, for which the inhibition is 8.49% (inactive).

Turning to `CCOc1ccc(NC(=O)N(CCC(C)C)C(C)c2ccco2)cc1` (centres undefined), the inhibition was 29.7% (inactive).

For `Cc1cc(N(C)C)cc(C)[n+]1[O-]`, the inhibition is -12% (inactive).

Turning to `O=C1CN(C(=O)COC(=O)C2CC(=O)N(Cc3ccco3)C2)c2ccccc2N1` (centres undefined), the inhibition is -15.4% (inactive).

Regarding `Cc1ccc(-n2ncc3c2ncn2nc(-c4ccco4)nc32)c(C)c1`, the inhibition was 0.945% (inactive).

As for `Cc1ccc(-n2ncc3c(=O)[nH]cnc32)c(C)c1`, the inhibition was 20.5% (active).

In the case of `COc1ccc(NC(=O)CN(C)S(=O)(=O)c2ccccc2)cc1OC`, the inhibition was 19.2% (inactive).

`c1csc(CN2CCN(Cc3cccs3)C2c2cccs2)c1`: the inhibition is -13.3% (inactive).

For the compound `CCN1C(=O)/C(=C\N2CCN(c3ccccc3)CC2)SC1=S`, the inhibition was 4.83% (inactive).

As to `Cc1ccc(S(=O)(=O)c2c(N)n(C)c3nc4ccccc4nc23)cc1`, the inhibition is -4.52% (inactive).

For the compound `CCOCC(=O)NCc1ccc2c(c1)cc(C)n2C`, the inhibition is 5.58% (inactive).

As for `COc1ccc(C2C3=C(CC(C)(C)CC3=O)Oc3ncn4nc(-c5cccnc5)nc4c32)cc1OC` (centres undefined), the inhibition was 10.1% (inactive).

Take `CC(=O)Oc1ccc2c(C)c(CC(C)O)c(=O)oc2c1` (centres undefined): the inhibition was 9.88% (inactive).

For the compound `Cc1ccc2[nH]c(=O)c(-c3nc4c(C)cccn4c3NCc3ccco3)cc2c1`, the inhibition is -0.355% (inactive).

Regarding `O=C(NCCCNCc1ccccc1)c1ccc(/C=N/O)nc1`, the inhibition was 1.86% (inactive).

Regarding `CC(=O)Nc1ccc(S(=O)(=O)N2CCC(N(C)CCC(C)C)CC2)cc1`, the inhibition was -1.44% (inactive).

As for `C=CCn1cnc2scc(-c3ccccc3)c2c1=O`, the inhibition was 12.3% (inactive).

On to `Cc1ccc(-c2nn(-c3ccccc3)cc2CN(Cc2ccccc2)C(=O)CCC(=O)O)o1`, for which the inhibition was 1.27% (inactive).
